Potency data for 64 compounds are collected here from PubChem BioAssay AID588342 (National Center for Advancing Translational Sciences (NCATS), 2011).

Each structure is given as a SMILES string. Hit rate of the full screen: of about 360,000 compounds, about 25,000 (6.9%) were called active. Roughly 9% stayed inconclusive and do not appear here. The call rests on the fitted dose curve; in most records, active means well fitted inhibition curve with a large enough effect; inconclusive means small, poorly fitted or top-dose-only effect; inactive means flat fitted curve, though single readings scatter. The list comes from a sample in which actives are over-represented; it also holds similar structures and randomly drawn compounds. A call without a number means that no potency is given here.

Chain of Luciferin 4-monooxygenase (Photinus pyralis) (P08659 whole entry, looked up): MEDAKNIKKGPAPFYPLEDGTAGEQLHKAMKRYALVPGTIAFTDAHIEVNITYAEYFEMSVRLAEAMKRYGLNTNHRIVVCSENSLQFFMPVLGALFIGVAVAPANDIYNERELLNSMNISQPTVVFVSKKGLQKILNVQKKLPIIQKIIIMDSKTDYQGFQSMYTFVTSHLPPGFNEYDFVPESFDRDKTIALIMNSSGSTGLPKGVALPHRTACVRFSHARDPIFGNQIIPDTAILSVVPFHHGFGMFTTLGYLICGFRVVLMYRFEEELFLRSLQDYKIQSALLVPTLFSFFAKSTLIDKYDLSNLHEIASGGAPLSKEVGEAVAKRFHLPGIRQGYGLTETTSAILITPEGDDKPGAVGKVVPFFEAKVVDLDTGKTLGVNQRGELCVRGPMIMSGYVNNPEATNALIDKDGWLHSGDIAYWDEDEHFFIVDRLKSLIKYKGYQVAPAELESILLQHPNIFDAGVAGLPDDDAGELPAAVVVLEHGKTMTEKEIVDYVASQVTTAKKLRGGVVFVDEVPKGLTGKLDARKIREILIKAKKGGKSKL

This assay addresses Luciferin 4-monooxygenase (Photinus pyralis) (UniProt P08659). Briefly: qHTS profiling assay for firefly luciferase inhibitor/activator using purifed enzyme and Km concentrations of substrates (counterscreen for miR-21 project). Further: nearly all actives have a fitted effect of over 55% in size. The note with it: purified FLuc, luminescence inhibition; series mostly up to 57.5 µM. The source says:
MLPCN Grant: 1 R21 NS059478-01 (miR-21 grant) Assay Provider: NCGC NCGC Assay Overview: Firefly (Photinus pyralis) luciferase is one of the most commonly used transcriptional reporters for a number of reasons. It is considered one of the more dynamically responsive reporters -that is, responsive to changes in reporter transcription - as it requires no post-translational modifications and is enzymatically active directly after protein synthesis (Wood, 1998). Additionally, the half-life of the luciferase protein is short relative to other reporter-gene products (Wood, 1995). Whereas reporters with long half-lives potentially allow for increased signal due to accumulation of reporter-gene product, once accumulated in the cell, dynamic changes in reporter-gene expression may be difficult to detect(Fan and Wood, 2007; Almond et al., 2004). It has been shown that wild-type P. pyralis luciferase has a half-life of approximately […] hours in mammalian cells (Thompson et al., 1991). Firefly luciferase reporter-gene assays are also generally considered one of the most sensitive assay types (Wood, 1995; Wood, 1998). Although light produced in a bioluminescence reaction is of lower intensity than that produced during fluorescence emission, this is offset by little to no background light inherent to luminescent assays. Thus the luciferase reporter can be expressed at much lower levels than fluorescent proteins while still providing robust signal. # However, it was initially observed, in 1991, by Thompson et al., that compounds that resemble the substrates of firefly luciferase (FLuc) can act as competitive inhibitors of the enzyme, and that these compounds, upon interaction with luciferase in the cell, can actually stabilize the protein and increase its half-life. Accumulated intracellular FLuc protein can be measured as an increase in luminescence signal, upon addition of detection reagents (which contain high concentrations of FLuc substrates) commonly used in high-throughput screening. In cell-based reporter gene assays that use FLuc as the reporter gene to quantitate the potential influence of a given compound against the target biology, this apparent increase in luminescence can mistakenly be interpreted as identification of a compound that is active against the target of interest. This is the case for the miR-21 FLuc reporter gene assay used to identify inhibitors of the miR-21 pathway (PubChem AID 2289) - compounds of interest will inhibit miR-21 biogenesis/expression or activity, and are identified by causing an increase in luminescence, due to increased FLuc translation. However, FLuc inhibitory compounds that stabilize the FLuc protein will give an identical read-out, making it difficult to distinguish compounds that are active against the target from those active against FLuc. Previous profiling work to determine the prevalence of compounds that affect FLuc enzymatic activity (PubChem AID 411) identified that ~3% of the MLSMR library (then at ~72K) inhibited FLuc. […] Since the MLSMR had grown to ~350K compounds, and since it was expected that a significant percentage of compounds found active in the miR-21 FLuc assay would be FLuc inhibitors, the library was screened for activity against FLuc using a biochemical assay of purified FLuc and KM concentrations of FLuc substrates (D-luciferin and ATP).
NCGC Assay Protocol Summary: Reagents: 50mM Tris acetate, pH 7.5; 10mM Mg acetate; 10uM D-luciferin (Sigma #L9504); 10uM ATP; 0.01% Tween-20; 0.05% BSA; 10nM P. pyralis luciferase (Sigma #L9506) Control compounds used were two known firefly luciferase inhibitors (compounds (2) and (5) in Auld et al., 2010), and DMSO. […]
(Quantitative high-throughput screening tests each substance at several concentrations.)
As for `COc1ccc(NC(=O)COCc2cc(-c3ccco3)on2)cc1`, the Potency entry is “inactive”. Turning to `CCOC(=O)c1ccc2c(c1)N(Cc1cccc(OC)c1)C(=O)c1ccccc1S2(=O)=O`, the Potency result was “inactive”.

Consider `Cc1oc2c(c1C(=O)Nc1ccc(F)c(F)c1)C1=NCCN1C=N2`, for which the Potency result was “inactive”. Turning to `Cc1ccsc1/C=N/Nc1ccc(Cl)nn1`, the Potency entry was “inactive”.

Turning to `Cc1ccc(CSc2oc(-c3cccs3)nc2S(=O)(=O)c2ccc(C)cc2)cc1`, the Potency result was “inactive”. In the case of `O=C(CSc1nnc(-c2ccncc2)n1-c1ccccc1)Nc1ccc(Cl)c(Cl)c1`, the Potency entry was “inactive”. Take `CCOC(=O)c1cnc2c(C)cc(C)cc2c1Nc1ccc(N2CCOCC2)cc1`: the Potency entry is “inactive”. For `CCCn1nc(NS(=O)(=O)c2ccc(F)cc2)c2cc3ccccc3nc21`, the Potency entry was “inactive”. Take `Fc1ccc(-n2ncc3c(Nc4ccc(Oc5ccccc5)cc4)ncnc32)cc1`: the Potency entry is “inactive”.

For `CN1C2CCC1/C(=C\c1ccccc1Cl)C(=O)/C2=C\c1ccccc1Cl`, the Potency result is “inactive”. With `COC(=O)c1ccc(CSc2nc3cc(Cl)ccc3o2)cc1`, the Potency entry was “inactive”. The result for `CSCCC(NS(=O)(=O)c1ccc2c(c1)oc(=O)n2C)C(=O)NC1CCCc2ccccc21` (centres undefined) reads “inactive”; that for `Cc1cccc(Cc2c(C)nc3nc(SCc4ccccc4Cl)nn3c2C)c1`, “inactive”; that for `COc1ccc(NC(=O)c2ccc3nc(C(C)C)oc3c2)cc1OC`, “inactive”. Under `COc1ccccc1-n1c(-c2ccc(C)cc2)cn2c3c(=O)n(C)c(=O)n(C)c3nc12` stands “inactive”; under `Cc1ccsc1/C=C1\SC(N2CCOCC2)=NC1=O`, 10.7 µM (active). Consider `Cc1ccc(-c2cc(C(=O)N3CCc4ccccc4C3)no2)cc1`, for which the Potency is 23.9 µM (active). Regarding `CCc1ccc2nc3sc(C(=O)Nc4nnc(CC)s4)c(N)c3cc2c1`, the Potency is 2.39 µM (active). For the compound `COc1ccc(NC(=O)CN(C)C(=O)CNC(=O)C2CCCCC2)cc1`, the Potency result was “inactive”. `Cc1cc(=O)oc(C)c1C(=O)NC1CC(C)(C)NC(C)(C)C1`: the Potency entry was “inactive”. In the case of `CCc1nc2sc(C(=O)O)c(N)c2c2c1CCCC2`, the Potency entry was “inactive”. As for `CC1=CC(C)(C)N(C(=O)CSc2nnc(-c3ccccc3)o2)c2ccc(C)cc21`, the Potency entry was “inactive”. The result for `Cc1cc(NC(=O)c2ccco2)c(=O)n(Cc2c(F)cccc2Cl)c1` reads “inactive”; that for `O=C(Cc1ccccc1)Nc1ccc(C(=O)Nc2ccccc2C(=O)O)cc1`, “inactive”.

As for `O=C(CCSCc1cccc(F)c1)NCc1ccccc1`, the Potency entry was “inactive”. The result for `O=C(CN1C2=NCCN2c2ccccc21)c1cccs1` reads “inactive”; that for `COCCNC(=O)NC(=O)COC(=O)C1(c2ccc(Cl)cc2)CC1`, “inactive”; that for `CCOc1ccc(CNC(=O)c2ccc3c(c2)nnn3C2CCCC2)cc1`, “inactive”.

Regarding `CN(C)c1cc[n+](Cc2ccccc2)cc1`, the Potency result is “inactive”.

As for `O=C(N/N=C/C=C/c1ccco1)c1cccs1`, the Potency is 26.9 µM (active). Under `CCN(C(=O)Cn1c(=O)nc(-c2ccccc2)c2cc(Cl)ccc21)c1cccc(C)c1` stands “inactive”; under `CC1(c2nnc(Cc3ccccc3)o2)CC(c2ccccc2F)=NO1` (centres undefined), “inactive”; under `CCC1=NN2C(=N)/C(=C/c3cc(C)n(-c4ccccc4)c3C)C(=O)N=C2S1`, 26.9 µM (active). Take `CC(C)(C)c1ccc(C(=O)N2CCC(c3nc(-c4ccc(S(=O)(=O)N5CCCC5)cc4)no3)CC2)cc1`: the Potency result was “inactive”. Consider `O=C(Nc1ccc(C2CC2(Cl)Cl)cc1)c1cccc([N+](=O)[O-])c1` (centres undefined), for which the Potency was 12 µM (active). The result for `O=C(Nc1ccc2c(c1)OCO2)C1CC1(Cl)Cl` (centres undefined) reads 16.9 µM (active); that for `COCCN(Cc1ccco1)C(=O)Cn1ncc2c([nH]c3ccccc32)c1=O`, “inactive”; that for `O=C(CCc1nnc2ccc(NCc3ccco3)nn12)Nc1cc(F)ccc1F`, “inactive”.

For the compound `O=C(Nc1ccc2c(c1)CCC2)c1cccc(S(=O)(=O)N2CCN(c3ccc(F)cc3)CC2)c1`, the Potency entry is “inactive”. Turning to `CC(=O)Nc1ccc(NC(=O)CCN2C(=O)C3CC=CCC3C2=O)cc1` (centres undefined), the Potency entry is “inactive”. In the case of `COCCNC(=O)C1CCN(S(=O)(=O)c2ccc3c(c2)OCCO3)CC1`, the Potency entry was “inactive”. Under `CC(=O)c1cc(-c2ccccc2)n(CC(=O)NC2CCCCC2)c1C` stands “inactive”.

Consider `O=C(c1ccco1)N1CCN(C(=O)c2ccc(COc3ccc(F)cc3)o2)CC1`, for which the Potency result is “inactive”. In the case of `COc1ccc(NC(=O)COC(=O)c2n[nH]c3ccccc23)c(OC)c1`, the Potency result was “inactive”.

With `CC(C)(C)NC(=O)CSc1nnc(NC(=O)CCc2ccccc2)s1`, the Potency result was “inactive”. As for `O=C(NCCCN1CCOCC1)c1cc(-c2ccccc2F)no1`, the Potency entry is “inactive”. Take `O=C(CCS(=O)(=O)c1ccccc1)N(Cc1cccnc1)c1nc2c(F)cccc2s1`: the Potency entry was “inactive”.

Take `CCCN(CCC)CCNC(=O)c1ccc2c(c1)NC(=O)C(CS(=O)(=O)Cc1cccc(Br)c1)N2` (centres undefined): the Potency result was “inactive”.

Consider `CN(C)c1nc(=Nc2cccc(Cl)c2)ss1`, for which the Potency is 3.38 µM (active). On to `Oc1ccc2ccccc2c1N=Nc1nccs1`, for which the Potency is 19 µM (active). Regarding `CCOC(=O)c1c(S(=O)(=O)N2CCCC(C(=O)NCc3cccc(C)c3)C2)c(C)n(C)c1C` (centres undefined), the Potency result was “inactive”.

Take `Cc1nc2ccccc2c(=O)n1-c1ccc(NS(=O)(=O)c2ccc(F)cc2F)cc1`: the Potency entry is “inactive”.

Consider `CC1CCN(S(=O)(=O)c2ccc3c(c2)N(CC(=O)NCCc2ccccc2)C(=O)CO3)CC1`, for which the Potency result was “inactive”.

With `Cc1ccccc1CC1(CO)CCCN(C(=O)c2cc(-c3ccccc3)no2)C1` (centres undefined), the Potency result was “inactive”. As to `Cc1cccc(OCCCC(=O)Nc2sc3c(c2C(N)=O)CCC(C)C3)c1` (centres undefined), the Potency result is “inactive”. Consider `CC(=O)N(C)c1ccc(NC(=O)C(F)(F)F)cc1`, for which the Potency result was “inactive”.

As for `COc1ccc(-c2csc(-c3c(N)c(C(=O)c4ccc(OC)c(OC)c4)n4ccccc34)n2)cc1`, the Potency entry is “inactive”. The result for `COc1ccc(OCCNC(=O)c2cc(C3CC3)nc3c2cnn3C(C)C)cc1` reads “inactive”. With `COC(=O)c1cccc(NC(=O)c2cccc(N3C(=O)CCC3=O)c2)c1`, the Potency entry is “inactive”. Under `COc1cc(OC)c(C(=O)Nc2ccc(N(C)C)cc2)cc1OC` stands 10.7 µM (active); under `COc1ccc(S(=O)(=O)N2CCN(CC(=O)NCC3(N4CCOCC4)CCCCC3)CC2)cc1`, “inactive”; under `Cc1cccc(NC(=O)CSc2nc3c([nH]c4ccccc43)c(=O)n2-c2cc(C)cc(C)c2)c1`, “inactive”. Consider `O=C(/C=C/c1ccc(Cl)cc1Cl)c1cccnc1`, for which the Potency was 15.1 µM (active). Take `CCOC(=O)c1ccc(CN(Cc2ccccc2)S(=O)(=O)c2ccc(Cl)cc2)cc1`: the Potency result is “inactive”.
